# In PubChem BioAssay AID1159580 (chemical genetic matrix, 2015):
# Where “and” joins values, the source holds several entries; their conditions need not be identical. Identical values can stand only once. About 2,000 (36%) of roughly 5,500 compounds were called active. Not shown: some 18% with an inconclusive outcome. Some of the results follow. A number with no mark means an inactive call. Rule as the data show it: active = normalized growth mostly below about 0.91 (no sharp cut-off); inconclusive = no clear call, values can overlap the other calls; inactive = mostly above about 0.92.
# Test: chemical genetic growth profiling, strain panel (AID 1159580);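 also: tested at 20 µM; growth read once vehicle control cultures reached saturation at 30 °C; 1 = growth at the plate median or of vehicle wells; lower values mean less growth of the strain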
# Conditions: S. cerevisiae deletion strains, growth OD
smiles,measurement,setting,value
COc1ccc2cc([C@H](C)C(=O)O)ccc2c1,normalized growth,"locus YAL013W, strain DEP1, active compounds read low",1
same,normalized growth,"locus YAL021C, strain ccr4, active compounds read low",0.943
same,normalized growth,"locus YAL026C, strain drs2, active compounds read low",0.961
same,normalized growth,"locus YAL030W, strain snc1, active compounds read low",0.981
same,normalized growth,"locus YAL040C, strain CLN3, active compounds read low",1.07
same,normalized growth,"locus YBL061C, strain skt5, active compounds read low",0.984
same,normalized growth,"locus YBR009C, strain hhf1, active compounds read low",0.98
same,normalized growth,"locus YBR021W, strain FUR4, active compounds read low",0.958
same,normalized growth,"locus YBR023C, strain chs3, active compounds read low",0.987
same,normalized growth,"locus YBR171W, strain sec66, active compounds read low",0.963
same,normalized growth,"locus YBR229C, strain ROT2, active compounds read low",1
same,normalized growth,"locus YBR231C, strain swc5, active compounds read low",0.996
same,normalized growth,"locus YBR279W, strain paf1, active compounds read low",0.967
same,normalized growth,"locus YCL011C, strain gbp2, active compounds read low",0.98
same,normalized growth,"locus YCL016C, strain dcc1, active compounds read low",0.993
same,normalized growth,"locus YCL029C, strain bik1, active compounds read low",0.999
same,normalized growth,"locus YCL061C, strain MRC1 (second series), active compounds read low",0.994
same,normalized growth,"locus YCL061C, strain MRC1, active compounds read low",0.974
same,normalized growth,"locus YCL069W, strain vba3, active compounds read low",0.968
same,normalized growth,"locus YCR088W, strain abp1, active compounds read low",0.972
same,normalized growth,"locus YDL005C, strain med2, active compounds read low",0.96
same,normalized growth,"locus YDL035C, strain GPR1, active compounds read low",0.984
same,normalized growth,"locus YDL040C, strain nat1, active compounds read low",0.973
same,normalized growth,"locus YDL074C, strain BRE1, active compounds read low",0.989
same,normalized growth,"locus YDL101C, strain DUN1, active compounds read low",1.02
same,normalized growth,"locus YDL134C, strain PPH21, active compounds read low",1
same,normalized growth,"locus YDL185W, strain tfp1, active compounds read low",0.957
same,normalized growth,"locus YDL192W, strain arf1, active compounds read low",0.985
same,normalized growth,"locus YDR001C, strain nth1, active compounds read low",0.98
same,normalized growth,"locus YDR069C, strain doa4, active compounds read low",0.963
same,normalized growth,"locus YDR101C, strain arx1, active compounds read low",1.01
same,normalized growth,"locus YDR137W, strain rgp1, active compounds read low",0.932
same,normalized growth,"locus YDR150W, strain NUM1, active compounds read low",1.01
same,normalized growth,"locus YDR159W, strain sac3, active compounds read low",0.926
same,normalized growth,"locus YDR162C, strain NBP2, active compounds read low",0.99
same,normalized growth,"locus YDR195W, strain ref2",0.932
same,normalized growth,"locus YDR297W, strain sur2, active compounds read low",0.978
same,normalized growth,"locus YDR318W, strain mcm21, active compounds read low",0.996
same,normalized growth,"locus YDR334W, strain swr1, active compounds read low",0.961
same,normalized growth,"locus YDR335W, strain msn5, active compounds read low",0.988
same,normalized growth,"locus YDR363W, strain ESC2, active compounds read low",0.979
same,normalized growth,"locus YDR388W, active compounds read low",0.998
same,normalized growth,"locus YDR392W, strain spt3, active compounds read low",0.842
same,normalized growth,"locus YDR502C, strain sam2, active compounds read low",0.964
same,normalized growth,"locus YEL003W, strain gim4, active compounds read low",0.951
same,normalized growth,"locus YEL037C, strain rad23, active compounds read low",0.958
same,normalized growth,"locus YEL061C, strain CIN8 (second series), active compounds read low",0.964
same,normalized growth,"locus YEL061C, strain CIN8, active compounds read low",1
same,normalized growth,"locus YER002W, strain NOP16, active compounds read low",0.969
same,normalized growth,"locus YER015W, strain faa2, active compounds read low",0.978
same,normalized growth,"locus YER016W, strain bim1, active compounds read low",0.976
same,normalized growth,"locus YER110C, active compounds read low",0.992
same,normalized growth,"locus YER111C, strain swi4, active compounds read low",0.966
same,normalized growth,"locus YER155C, strain BEM2 (second series), active compounds read low",0.964
same,normalized growth,"locus YER155C, strain BEM2, active compounds read low",0.975
same,normalized growth,"locus YER167W, strain BCK2, active compounds read low",0.986
same,normalized growth,"locus YFR010W, strain ubp6, active compounds read low",0.959
same,normalized growth,"locus YGL078C, strain dbp3, active compounds read low",0.957
same,normalized growth,"locus YGL086W, strain mad1, active compounds read low",0.98
same,normalized growth,"locus YGL167C, strain pmr1, active compounds read low",0.977
same,normalized growth,"locus YGL173C, strain kem1, active compounds read low",0.97
same,normalized growth,"locus YGL227W, strain vid30, active compounds read low",0.98
same,normalized growth,"locus YGL240W, strain doc1, active compounds read low",0.962
same,normalized growth,"locus YGL248W, strain PDE1, active compounds read low",1
same,normalized growth,"locus YGL253W, strain hxk2, active compounds read low",0.985
same,normalized growth,"locus YGR078C, strain PAC10, active compounds read low",1
same,normalized growth,"locus YGR135W, strain pre9, active compounds read low",0.984
same,normalized growth,"locus YGR229C, strain SMI1, active compounds read low",0.999
same,normalized growth,"locus YGR252W, strain gcn5, active compounds read low",0.933
same,normalized growth,"locus YHR013C, strain ard1, active compounds read low",0.928
same,normalized growth,"locus YHR027C, strain rpn1, active compounds read low",0.971
same,normalized growth,"locus YHR030C, strain SLT2, active compounds read low",1.01 and 0.896
same,normalized growth,"locus YHR079C, strain IRE1 (second series), active compounds read low",1
same,normalized growth,"locus YHR079C, strain IRE1, active compounds read low",0.881
same,normalized growth,"locus YHR094C, strain hxt1, active compounds read low",0.986
same,normalized growth,"locus YHR129C, strain ARP1, active compounds read low",1.01
same,normalized growth,"locus YHR142W, strain chs7, active compounds read low",0.965
same,normalized growth,"locus YHR200W, strain rpn10, active compounds read low",0.982
same,normalized growth,"locus YIL066C, strain RNR3, active compounds read low",1.01
same,normalized growth,"locus YIL073C, strain SPO22, active compounds read low",1.03
same,normalized growth,"locus YIL125W, strain kgd1, active compounds read low",0.93 (active)
same,normalized growth,"locus YIR030C, strain dcg1, active compounds read low",0.995
same,normalized growth,"locus YJL092W, strain hpr5, active compounds read low",0.959
same,normalized growth,"locus YJL095W, strain BCK1 (second series), active compounds read low",0.987
same,normalized growth,"locus YJL095W, strain BCK1, active compounds read low",1.04 and 0.918
same,normalized growth,"locus YJL115W, strain asf1, active compounds read low",0.96
same,normalized growth,"locus YJL129C, strain trk1, active compounds read low",0.9
same,normalized growth,"locus YJL134W, strain LCB3, active compounds read low",1
same,normalized growth,"locus YJL154C, strain vps35, active compounds read low",0.976
same,normalized growth,"locus YJL164C, strain tpk1, active compounds read low",0.967
same,normalized growth,"locus YJL166W, strain qcr8, active compounds read low",0.97
same,normalized growth,"locus YJL168C, strain set2, active compounds read low",0.991
same,normalized growth,"locus YJL187C, strain SWE1 (second series), active compounds read low",1.02
same,normalized growth,"locus YJL187C, strain SWE1, active compounds read low",0.972
same,normalized growth,"locus YJR043C, strain POL32, active compounds read low",0.981
same,normalized growth,"locus YJR066W, strain TOR1, active compounds read low",0.845
